These results are taken from PubChem BioAssay (EPA / NIEHS).

Molecules are shown by their SMILES. Inconclusive results are not listed. Calls of active or inactive are those of the source. Rule for the calls: active = hit-call score of the fitted dose curve at least 0.9, where 1 is the maximum; inconclusive = response in the unintended direction; inactive = score below 0.9.

Sequence of human Phosphodiesterase 10 (PDE10), PDE10A (gene 10846) (Q9Y233 whole entry, looked up): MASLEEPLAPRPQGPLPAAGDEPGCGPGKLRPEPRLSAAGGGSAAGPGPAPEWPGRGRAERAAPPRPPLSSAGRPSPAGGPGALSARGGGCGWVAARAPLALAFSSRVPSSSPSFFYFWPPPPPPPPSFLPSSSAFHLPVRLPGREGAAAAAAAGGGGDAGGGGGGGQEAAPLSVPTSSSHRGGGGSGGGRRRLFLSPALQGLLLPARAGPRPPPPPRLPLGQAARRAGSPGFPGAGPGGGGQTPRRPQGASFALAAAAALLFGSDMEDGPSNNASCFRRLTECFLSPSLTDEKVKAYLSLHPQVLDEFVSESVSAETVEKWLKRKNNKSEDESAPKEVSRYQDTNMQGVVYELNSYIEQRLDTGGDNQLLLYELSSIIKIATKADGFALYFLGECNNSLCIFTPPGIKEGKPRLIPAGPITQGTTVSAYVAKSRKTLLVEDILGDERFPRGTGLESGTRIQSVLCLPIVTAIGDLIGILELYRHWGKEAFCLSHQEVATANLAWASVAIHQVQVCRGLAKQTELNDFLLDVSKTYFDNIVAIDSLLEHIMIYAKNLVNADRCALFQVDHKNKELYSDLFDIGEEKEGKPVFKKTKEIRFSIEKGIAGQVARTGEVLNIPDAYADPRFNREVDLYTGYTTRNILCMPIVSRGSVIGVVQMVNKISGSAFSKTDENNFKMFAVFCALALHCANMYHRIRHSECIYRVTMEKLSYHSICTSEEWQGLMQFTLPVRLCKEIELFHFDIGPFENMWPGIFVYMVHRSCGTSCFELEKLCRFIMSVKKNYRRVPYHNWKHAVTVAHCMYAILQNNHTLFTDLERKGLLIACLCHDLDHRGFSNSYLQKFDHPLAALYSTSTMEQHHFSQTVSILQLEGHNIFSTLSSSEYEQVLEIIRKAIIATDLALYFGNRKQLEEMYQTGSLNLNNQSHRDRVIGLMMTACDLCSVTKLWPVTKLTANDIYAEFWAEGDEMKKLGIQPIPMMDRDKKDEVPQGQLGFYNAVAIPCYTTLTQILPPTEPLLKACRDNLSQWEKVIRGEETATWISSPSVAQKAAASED
Sequence of human Matrix Metalloproteinase-9 (MMP9), MMP9 (gene 4318) (P14780 whole entry, looked up): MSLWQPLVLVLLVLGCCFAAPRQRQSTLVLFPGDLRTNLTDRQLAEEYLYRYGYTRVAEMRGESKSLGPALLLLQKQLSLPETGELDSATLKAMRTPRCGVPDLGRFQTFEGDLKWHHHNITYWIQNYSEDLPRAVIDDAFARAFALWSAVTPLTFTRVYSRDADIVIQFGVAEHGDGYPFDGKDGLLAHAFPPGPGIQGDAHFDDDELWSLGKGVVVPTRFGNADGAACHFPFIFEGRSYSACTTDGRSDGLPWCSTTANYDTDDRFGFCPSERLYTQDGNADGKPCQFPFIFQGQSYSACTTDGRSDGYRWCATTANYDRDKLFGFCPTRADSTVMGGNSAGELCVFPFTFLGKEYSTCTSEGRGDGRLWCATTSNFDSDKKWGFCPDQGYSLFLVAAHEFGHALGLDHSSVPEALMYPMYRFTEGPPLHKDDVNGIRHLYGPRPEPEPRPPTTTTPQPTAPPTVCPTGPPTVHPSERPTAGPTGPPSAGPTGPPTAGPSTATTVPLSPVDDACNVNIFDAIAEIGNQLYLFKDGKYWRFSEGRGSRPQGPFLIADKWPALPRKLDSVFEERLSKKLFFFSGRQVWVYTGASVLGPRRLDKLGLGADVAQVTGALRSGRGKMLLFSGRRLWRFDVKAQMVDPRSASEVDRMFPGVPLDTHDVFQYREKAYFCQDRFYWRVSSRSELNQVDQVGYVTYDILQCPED

For one test, the target named is human Matrix Metalloproteinase-9 (MMP9), MMP9 (gene 4318) (UniProt P14780). The test can be described thus: NVS_ENZ_hMMP9: NovaScreen (NVS) Enzymatic Assay for human Matrix Metalloproteinase-9 (MMP9) (AID 2283190).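 Note: cell-free recombinant MMP9 protease activity read by fluorescent substrate signal; active means inhibition seen as loss of fluorescence signal versus DMSO.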 The essentials:
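Extracted enzyme, fluorescent substrate, 1 h post-dose read. Single conc 25 uM in duplicate, then concentration series for actives. Activity = signal loss relative to DMSO negative control.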
For `c1ccc2[nH]cnc2c1`, the AC50 was 7.49 µM (active). As for `NC(=S)NNC(N)=S`, the AC50 is 3.45 µM (active). As to `C=C(C)C(=O)OCC(CC)(COC(=O)C(=C)C)COC(=O)C(=C)C`, the AC50 is 0.749 µM (active). The same measure, in the same setting: next, `O=C1OC[C@H](Cc2cccc(O)c2)[C@H]1Cc1cccc(O)c1`: 5.03 µM (active). With `C=CCCCCCCCCCC`, the result was inactive.

For the compound `C=C(C#N)C(=O)OCC`, the AC50 is 8.63 µM (active). With `CCOCCOCCOCC`, the AC50 was 15.4 µM (active). Consider `CC(C)(N=C=O)c1cccc(C(C)(C)N=C=O)c1`, for which the AC50 is 0.933 µM (active). Regarding `CCC(C)=O`, the AC50 is 6.96 µM (active). In the case of `CC(C)CC(C)CC(O)CC(C)C` (stereo not drawn), the AC50 was 5.13 µM (active). For the compound `CSCCC=O`, the AC50 is 0.684 µM (active). `c1ccc(Oc2ccccc2)cc1`: the outcome was inactive.

In the next test the target is human Phosphodiesterase 10 (PDE10), PDE10A (gene 10846) (UniProt Q9Y233). The test can be described thus: NVS_ENZ_hPDE10: NovaScreen (NVS) Enzymatic Assay for human Phosphodiesterase 10 (PDE10) (AID 2283195). A digest of the protocol:
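Fluorescence readout after mobility-shift separation of substrate and product, 1 h reaction with recombinant human enzyme. Single-concentration duplicates at 25 uM, then concentration-response up to 50 uM for chemicals reaching threshold; DMSO baseline.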
As for `COc1cccc(OC)c1O`, the compound was called inactive. Same read-out and setting: next, `CC(C)Nc1nc(N)nc(Cl)n1`: “inactive”. `C=CC(=O)OCCCC`: the AC50 is 10.2 µM (active).

`Cc1ncc([N+](=O)[O-])n1CCO`: the result was inactive.

As for `CCCCC(CC)(CO)CO`, the outcome was inactive.

Take `CCC(C)c1cc([N+](=O)[O-])cc([N+](=O)[O-])c1OC(=O)OC(C)C` (stereo not drawn): the compound was classed as inactive. Turning to `CCCCSCCCC`, the AC50 is 1 µM (active). On to `C=C(C)[C@H]1CC=C(C)C(=O)C1`, for which the compound was called inactive. For the compound `CC=Cc1ccc(OCC)c(O)c1`, the compound was called inactive. Same read-out and setting: for `CCC1CCCCC1` the value was “inactive”.

As to `COc1ccc(OC)c(N=Nc2c(O)ccc3ccccc23)c1`, the AC50 is 42.3 µM (active). `O=C1OC(=O)c2c(Br)c(Br)c(Br)c(Br)c21`: the call was inactive. For `CS(=O)(=O)c1ccc(C2=C(c3ccccc3)C(=O)OC2)cc1`, the compound was classed as inactive.

A further test deals with human Phosphoinositide 3-kinase alpha (PI3Ka), PIK3CA (gene 5290) (UniProt P42336). Briefly: NVS_ENZ_hPI3Ka: NovaScreen (NVS) Enzymatic Assay for human Phosphoinositide 3-kinase alpha (PI3Ka) (AID 2283196). A digest of the protocol: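 Fluorescence/mobility-shift readout of substrate conversion by recombinant enzyme, 1 h post-dosing. Primary screen in duplicate at 25 uM; actives (e.g. ≥30% inhibition) retested in singleton concentration-response, top concentration 50 uM.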
Sequence of human Phosphoinositide 3-kinase alpha (PI3Ka), PIK3CA (gene 5290) (P42336 whole entry, looked up): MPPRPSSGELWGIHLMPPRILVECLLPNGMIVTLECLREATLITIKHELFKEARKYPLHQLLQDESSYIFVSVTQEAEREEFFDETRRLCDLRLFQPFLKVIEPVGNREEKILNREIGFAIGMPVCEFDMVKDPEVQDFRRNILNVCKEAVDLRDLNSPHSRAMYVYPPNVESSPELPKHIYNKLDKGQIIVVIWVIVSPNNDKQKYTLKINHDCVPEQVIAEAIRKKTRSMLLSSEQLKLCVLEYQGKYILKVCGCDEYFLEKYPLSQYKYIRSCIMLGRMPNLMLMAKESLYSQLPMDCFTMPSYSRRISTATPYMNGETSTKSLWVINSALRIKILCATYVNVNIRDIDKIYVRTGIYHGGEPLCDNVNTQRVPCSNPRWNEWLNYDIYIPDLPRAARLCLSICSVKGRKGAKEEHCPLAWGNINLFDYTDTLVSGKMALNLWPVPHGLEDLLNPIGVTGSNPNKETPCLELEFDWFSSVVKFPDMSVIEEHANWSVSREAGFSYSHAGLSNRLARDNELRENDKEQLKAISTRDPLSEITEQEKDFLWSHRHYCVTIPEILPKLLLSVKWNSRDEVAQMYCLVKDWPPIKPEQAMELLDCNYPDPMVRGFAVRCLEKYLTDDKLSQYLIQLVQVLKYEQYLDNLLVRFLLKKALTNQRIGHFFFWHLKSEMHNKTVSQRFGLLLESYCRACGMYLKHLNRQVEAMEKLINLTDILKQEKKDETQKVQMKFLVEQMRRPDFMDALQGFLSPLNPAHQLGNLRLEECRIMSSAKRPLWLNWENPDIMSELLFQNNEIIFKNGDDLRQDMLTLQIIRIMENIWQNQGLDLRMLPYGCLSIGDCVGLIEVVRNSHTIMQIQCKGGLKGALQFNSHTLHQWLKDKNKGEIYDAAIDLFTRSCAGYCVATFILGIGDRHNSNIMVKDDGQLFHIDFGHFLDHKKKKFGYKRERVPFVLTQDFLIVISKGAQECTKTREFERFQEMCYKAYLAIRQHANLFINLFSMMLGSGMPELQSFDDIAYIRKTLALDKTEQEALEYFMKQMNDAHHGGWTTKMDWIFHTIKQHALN
For `NC(=S)NNC(N)=S`, the result was inactive. Consider `C=CC(=O)OCCCC`, for which the AC50 was 0.00235 µM (active). On the same count and under the same terms, next, `CC(C)(N=C=O)c1cccc(C(C)(C)N=C=O)c1`: 9.87 µM (active).

In general, AC50 refers to the concentration at which the activity in the assay is half-maximal.
